# Data taken from ChEMBL document CHEMBL1157539, “Thousands of chemical starting points for antimalarial lead identification” (Nature, 2010).
# Tested on: Plasmodium falciparum
# Test: GSK_TCMDC: Inhibition of Plasmodium falciparum Dd2 in whole red blood cells, using parasite LDH activity as an index of growth. Test compounds present at 2uM
# Assay type: functional
row,SMILES,Inhibition
1,CCCCCCC1(C)N=C(N)N=C(N)C1c1ccc(Cl)c(Cl)c1.Cl (configuration not stated),43%
2,CC(C)N1CCC(N(Cc2ccc(-c3ccc(C(F)(F)F)cc3)cc2)C(=O)Cn2c(SCc3cccc(F)c3F)nc(=O)c3ccccc32)CC1.O=C(O)C(O)C(O)C(=O)O,75%
3,Cc1[nH]c(C)c(-c2ccc(CCc3ccc(F)cc3F)cc2)c(=O)c1Cl,97%
4,COc1ccc(C=NN=c2c3ccccc3[nH]c3ccccc23)c2ccccc12,23%
5,COc1ccc2c(c1)c(C1CCN(CCCCNC(=O)c3ccc(-c4ccc(C(F)(F)F)cc4)cc3)CC1)cn2C(C)C,21%
6,O=C(Nc1ccc(Cl)c(Cl)c1)N1CCC(NCc2cccc([N+](=O)[O-])c2)CC1.O=C(O)C(F)(F)F,12%
7,CCCS(=O)(=O)c1nc(S(=O)(=O)c2ccc(Cl)cc2)c(N2CCCCC2)s1,34%
8,Cc1cc(N)c2cc(NC(=O)CCC(=O)Nc3ccc4nc(C)cc(N)c4c3)ccc2n1,77%
9,CNCCNCc1cccc(-c2cccc(-c3nc4cccc(C)c4[nH]3)c2)c1.O=C(O)C(F)(F)F,9%
10,Cc1cc(NCCCN2CCCC2=O)n2c(nc3ccccc32)c1C#N,48%
11,CC1CCN(CCCNc2ccc(C(=O)Nc3ccc(C(F)(F)F)cc3)cc2[N+](=O)[O-])CC1,100%
12,Cl.NC1CCN(CCc2ccc(NS(=O)(=O)c3cccc4ccccc34)cc2)CC1,4%
13,CCCCCCN(CCCCCC)CC(O)c1cc(-c2ccc(Cl)cc2)nc2c(C)cc(C)cc12 (configuration not stated),98%
14,FC(F)(F)c1ccc(N2CCCN(Cc3cccc(-c4ccccc4CNCc4ccc5c(c4)OCO5)c3)CC2)nc1.O=C(O)C(F)(F)F,11%
15,CC(C)(C)c1ccc2[nH]c(-c3ccc(C(=O)NC4CCN(Cc5ccccc5)CC4)s3)nc2c1,42%
16,CCCC(C)Nc1nc(C)cc(N[C@@H](Cc2ccccc2)C(=O)NCCc2ccccc2)n1.O=C(O)C(F)(F)F (some centres not stated),68%
17,COc1ccc(C(=O)C2CCN(CCCCNC(=O)c3ccc(NC(=O)c4cc(Cl)cc(Cl)c4)cc3)CC2)cc1,84%
18,CN(C)CCN(Cc1ccc(-c2ccc(CNCCc3ccccc3)cc2)nc1)C(=O)CCC1CCCC1.O=C(O)C(F)(F)F,89%
19,O=C(O)C(F)(F)F.O=S(=O)(/C=C/c1ccccc1)N(Cc1ccc(-c2ccc(CNCCOc3ccccc3)cc2)cc1)CC1CCCCN1 (configuration not stated),95%

row,SMILES,Inhibition
1,COc1ccc2ncc(C#N)c(CCN3CCC(NCc4ccc5c(c4)OCCO5)CC3)c2c1.Cl,31%
2,Fc1ccccc1CNc1ncc(-c2ccsc2)c(-c2nccs2)n1,71%
3,COc1ccc2ncc(F)c(CCN3CCC(CNC(=O)C(=O)c4c[nH]c5ccccc45)CC3)c2n1,99%
4,CN1CCN(c2ncnc3ccc(NC(=O)Nc4ccc(Cl)c(Cl)c4)cc23)CC1,89%
5,CC(C)(C)c1nn(-c2ccccc2)c2[nH]c(=O)c(CNC3CCCCC3)cc12,76%
6,CC(=O)Nc1nc(C(=O)Nc2ccc(-c3ccc(-c4nc5cc(F)ccc5[nH]4)cc3)cc2)cs1,33%
7,COc1ccc2cc(C(C)NC3CCN(c4cccc(NC(=O)c5ccncc5)c4)CC3)ccc2c1 (configuration not stated),6%
8,O=C(NC1CC1)C1CCN(Cc2cc3ccccc3n2Cc2ccc(Cl)cc2)CC1,96%
9,CCOC(=O)C(NC(=O)c1ccc([N+](=O)[O-])o1)C(C)C (configuration not stated),8%
10,Cl.O=S(=O)(Nc1cc2c(cc1O)CCN(C1CCC1)CC2)c1ccc(Oc2ccc(F)cc2)cc1,52%
11,COc1cc(Nc2ccnc3ccc(C(F)(F)F)cc23)cc(OC)c1OC,100%
12,Cc1ccc(F)c(OCC2CCCN(c3ccc(C(=O)NC4CC4)cn3)C2)c1 (configuration not stated),94%
13,CN(C)CCCNC(=O)c1ccccc1Sc1ccccc1C#N.Cl,3%
14,CCNc1cc(C(=O)N[C@@H](Cc2ccccc2)[C@H](O)CNC2(Cc3cccc(Cl)c3)CCC2)cc(N2CCCCS2(=O)=O)c1.Cl,83%
15,Cc1cccc(CCCNC(=O)CN(c2cccc(C(F)(F)F)c2)S(=O)(=O)c2ccc(C(F)(F)F)cc2)c1,94%
16,CCN1CCN(CCNc2c3ccccc3nc3ccccc23)CC1.Cl,8%
17,CN1CCCc2ccc(NC(=O)Nc3ccc(Cl)c(Cl)c3)cc2C1,22%
18,O=C(Nc1ccc(-c2nc3ccccc3[nH]2)cc1)c1ccc(S(=O)(=O)N2CCCCCC2)cc1,21%
